In the library only some 2.1% were active in any assay of this set; here they are far more common.
aSyn rescue: rescues yeast growth from alpha-synuclein toxicity; 370,000 tested, 0.14% active; Yeast expressing alpha-synuclein, growth rescue, BacTiter-Glo, 24 h; AID 652106; Potency, µM (top dose mostly 46.1 µM), inactives show at the top dose growth rescue (activation), actives largely listed as activators; further: % of control where 0% means no effect; nearly all actives have a fitted effect of over 65% in size
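Rescue of yeast growth: cells expressing toxic alpha-synuclein, induced in galactose at OD600 0.02, incubated with compound 24 h at 30 C. ATP luminescence quantified growth; inhibitors of toxicity appear as activators.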
Abeta rescue: A-beta toxicity reversal in yeast; yeast expressing A-beta42, growth rescue, OD600, 48 h; response scale: 0% DMSO, 100% iron-clioquinol control; Potency, µM (highest dose often 46.1 µM), actives largely listed as activators; 410,000 tested, 0.063% active; further: nearly all actives have a fitted effect of over 55% in size
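Yeast growth medium received pinned compounds, then yeast cells expressing toxic A-beta were added; plates incubated at 30 C for 48 hr. Growth read as absorbance at 600 nm, normalized to DMSO and equimolar FeCl3 plus clioquinol controls.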
FUS suppressor: suppressors of FUS proteinopathy in yeast. S. cerevisiae FUS-expressing, growth rescue, OD600, 24 h. Potency, µM (highest dose often 76.6 µM), usual class: activators. 390,000 tested, 0.24% active. AID 1347120;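 further: plate controls were DMSO vehicle for no effect and reference control for full effect; nearly all actives have a fitted effect of over 55% in size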
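Toxicity suppression screen in FUS-yeast. Cells induced with 2% galactose, starting OD 0.005, treated 24hr at 30C with compounds at multiple final concentrations; growth by OD600.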
TDP43 rescue: TDP-43 toxicity inhibition in yeast; Potency, µM (titrated, usually from 46.1 µM), for inactives: at the highest dose growth rescue (activation), hits mostly activators; TDP-43 expressing yeast growth rescue, BacTiter-Glo, 24 h; 410,000 tested, 1.8% active; further: % of control where 0% means no effect; nearly all actives have a fitted effect of over 50% in size
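Galactose-induced TDP-43 yeast, OD600=0.02, compound pinned; 24 hr, 30 deg C; BacTiter-Glo luminescence for growth. Inhibitors of TDP-43 toxicity read as activators.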
An asterisk follows results filed as active; i = inactive; ? = inconclusive; . = no result given; [ ] = another dose, or the depositor's remark. The call rests on the fitted dose curve; in most records, active means well fitted curve in the direction sought with a large enough effect; inconclusive means small, poorly fitted or top-dose-only effect, or another doubt; inactive means no such curve, though single readings can be large; an effect the other way counts as inactive or inconclusive. Potency means the concentration at half of the fitted maximal effect.

SMILES | aSyn rescue | Abeta rescue | FUS suppressor | TDP43 rescue
Cc1ccc2nc(SCC(=O)Nc3cccnc3Cl)[nH]c2c1 | 0% | i | . | -23%
Cc1csc(NC(=O)Cc2ccc(Cl)cc2)n1 | -6% | i | i | ?
CCCCN1C(=O)C(CC(=O)NCCN2CCOCC2)CC(C(=O)N(CC)CC)=C1C (stereo not drawn) | -5% | i | i | 28%
COc1ccc2c(c1)c1nnc(SC(C)C)nc1n2C | 7.9µM* | . | . | .
Cc1nc2ccc(NS(=O)(=O)c3ccc(F)cc3F)cc2s1 | 20% | i | . | 13µM*
Cn1nc(-c2ccccc2)c(C(=O)Nc2ccc(C(F)(F)F)cc2)c1Cl | -7% | i | i | -2%
COc1ccc(S(=O)(=O)n2oc(=O)cc2-c2ccccc2)cc1 | 10% | i | i | ?
Oc1c(Cl)cc(Cl)cc1/C=N/NC(=S)NC1CC2C=CC1C2 (stereo not drawn) | 1% | ? | i | -6%[1.82 µM]
ONC(=Nc1ccccc1)c1ccc(Cl)cc1 | 8% | i | i | 13µM*
O=CNC1CCCc2c1[nH]c1ccc(Cl)cc21 (stereo not drawn) | 16% | i | . | 14µM*
CCOC(=O)C1CCCN(C(=O)c2ccc3nc(-c4cccc(OC)c4)oc3c2)C1 (stereo not drawn) | 4% | i | i | 29%
CC(=O)CC[C@H]1CC[C@]2(CCCN(C(=O)c3ccc4ccccc4n3)C2)O1 | . | . | i | .
COc1ccc([C@H]2OC(=O)C[C@H]2C(=O)N2CCN(C(=O)C3CCCO3)CC2)cc1OC (stereo partly drawn) | . | . | i | .
Cc1ccc(C)c(S(=O)(=O)N2CCCCC2CCNC(=O)C(=O)NCc2ccccc2)c1 (stereo not drawn) | -4% | i | ? | -24%
CC1(C(=O)NCc2ccccc2)Cc2c(-c3ccc4c(c3)OCO4)ccnc2O1 (stereo not drawn) | 23% | i | i | 18µM*
CCCc1noc(-c2ccc(NCc3ccc(C)cc3)c([N+](=O)[O-])c2)n1 | . | i | i | 10%
COC(=O)c1cc2sc(C)cc2n1Cc1nc(-c2ccc(C)cc2)oc1C | . | i | i | 11%
O=C(NCc1cccc(Cl)c1)c1cccc2c(-c3cccnc3)coc12 | 17% | i | ? | 18µM*
CCc1ccc(CN(C)C(=O)c2cc(COc3cc(C)c(Cl)c(C)c3)on2)nc1 | ? | i | ? | 20µM*
C/C(=N\NC(=S)NCc1ccccc1)c1ccc(C(C)(C)C)cc1 | 9% | ? | . | 25%
COc1ccc(OC(C)C(=O)N(C)Cc2nc(-c3ccccc3)no2)cc1 (stereo not drawn) | 1% | i | i | ?
CCN=C1SC(C(=O)Nc2cccc(OCC)c2)CC(=O)N1CC (stereo not drawn) | 2% | i | i | -7%
CC1CC(C)CN(C(=O)c2ccc(-c3ccc([N+](=O)[O-])cc3)o2)C1 (stereo not drawn) | -15% | i | i | 14µM*
CC(C)(C)C(O)C(Cc1ccccc1Cl)n1cncn1 (stereo not drawn) | 14% | i | i | 35µM*
Cc1cccc(-c2nc(CCNC(=O)COc3ccccc3)cs2)c1 | . | i | i | 35µM*
SMILES | aSyn rescue | Abeta rescue | FUS suppressor | TDP43 rescue
CCc1ccc(-c2nc3ccc(Br)cc3c(C(=O)O)c2C)s1 | -36% | i | i | 35µM*
COc1ccc2cc3cc(C(=O)N4CCN(c5ccccn5)CC4)oc3nc2c1 | 19% | . | i | 13%
CC(C)c1nnc(NC(=O)c2nc(SCc3ccc(F)cc3)ncc2Cl)s1 | . | i | 8.9µM* | 12%
Cc1ccc(NC(=S)c2nc3ccccc3[nH]2)c(C)c1 | -4% | ? | i | 18µM*
Clc1cccc(Cc2c(-c3cccc(Br)c3)nc3c4ccccc4ccn23)c1 | -3% | i | i | 20%
COc1cc(OC)cc(C(=O)Nc2cccc(-c3cn4ccsc4n3)c2)c1 | . | i | ? | 22µM*
Cc1c(Cl)cccc1-n1c(CCC(=O)O)ccc1-c1cccs1 | . | i | ? | ?
COc1ccccc1OCC#CCNC1CCCCC1C (stereo not drawn) | 0% | i | i | -8%
Oc1ccc(/C=N/Nc2ccc(C(F)(F)F)cn2)cc1 | -24% | ? | i | 10µM*
COc1ccc(C=O)cc1COc1ccc(F)cc1F | -10% | i | i | 25%
Cc1nc(-c2ccccc2)sc1CCNC(=O)c1ccco1 | -14% | i | i | 18µM*
CCOc1ccc(-c2nnc3ccc(SCC(=O)N4CCCCC4)nn23)cc1 | 1% | i | i | 14%
O=[N+]([O-])c1ccccc1NCCNS(=O)(=O)c1ccc(Cl)cc1 | 15% | i | . | 11µM*
CC(C)C1OC2c3cccc4cccc(c34)C2N1c1ccccc1 (stereo not drawn) | 0% | i | i | 13µM*
CC(C)(C)c1cc(C(=O)Nc2ccc(F)cc2)n(Cc2ccc(F)cc2)n1 | -11% | ? | i | 20µM*
Cc1cc(C)cc(NC2=C(c3ccccc3)C(=O)c3ccccc32)c1 | . | i | i | 27%
O=C1C=C(c2ccc3c(c2)OCCO3)C[C@@H](c2ccc(F)cc2)C1 | 0% | ? | i | 22µM*
Cc1ccc(NC(=O)CSc2nc(-c3ccco3)nc3cc(=O)[nH]n23)cc1 | . | i | i | 22%
COC(=O)c1ccc(S(=O)(=O)N2CCC(NC(=O)CCC3CCCC3)CC2)cc1 | . | . | i | .
Cc1cc(C)cc(NC(=O)CN2C(=O)CCc3cc(S(=O)(=O)N4CCCCC4)ccc32)c1 | . | i | ? | 18%
O=C(Nn1cc(C(=O)Nc2ccccc2F)c2ccccc2c1=O)c1cnccn1 | -18% | i | i | -7%
CC1CC(C)CN(C(=O)c2ccc3c(c2NCCO)C(=O)c2ccccc2C3=O)C1 (stereo not drawn) | -1% | i | i | 18µM*
CCn1c(COc2ccccc2)nnc1SCC(=O)Nc1cc(C)ccc1OC | -10% | i | i | 1%
O=c1oc2ccccc2c2c1ccc1ccccc12 | 7% | i | i | 35µM*
CCCCCC(=O)NNC(=S)NC(=O)c1ccc([N+](=O)[O-])cc1 | 22µM* | ? | i | -7%[9.22 µM]
CCCCCn1cc2c(c1-c1ccc(Cl)cc1)c(=O)n(C)c(=O)n2C | . | i | i | 20%
COc1ccccc1C(=O)NCCc1csc(-c2ccc(C(F)(F)F)cc2)n1 | . | i | ? | 25µM*

From PubChem BioAssay
